Laboratory results as given in PubChem BioAssay (NCATS).
Active and inactive are the calls of the source. The call rests on the fitted dose curve; in most records, active means well fitted inhibition curve with a large enough effect; inconclusive means small, poorly fitted or top-dose-only effect; inactive means flat fitted curve, though single readings scatter.

Each compound was assayed against Luciferin 4-monooxygenase (Photinus pyralis) (UniProt P08659) (assay: Primary firefly luciferase (FLuc) qHTS assay for identification of artifact compounds. (AID 1845220; further: nearly all actives have a fitted effect of over 60% in size)). Settings: purified firefly luciferase, luminescence, 5 min; series mostly up to 54.1 µM; activity change, negative = inhibition: at the top concentration.
From the text: PI: Alexander Tropsha Ph.D.
UNC Eshelman School of Pharmacy
University of North Carolina, Chapel Hill, North Carolina
Hits from high-throughput screening (HTS) of chemical libraries are often false positives due to their interference with the assay detection technology. In response to this problem, we generated the largest publicly available library of chemical liabilities and developed a free webtool to predict HTS artifacts, both of which are described herein. More specifically, we generated, curated, and integrated HTS datasets for thiol reactivity, redox activity, and luciferase (firefly and nano) activity. Using these curated datasets, we developed and validated several Quantitative Structure-Interference Relationship (QSIR) models to predict nuisance behavior. […] These models were employed for virtual profiling of the National Center for Advancing Translational Science's (NCATS) in-house library, and 256 compounds for each assay were selected for the experimental validation of nuisance behavior. The BA for these external predictions ranged from 58 to 78% for compounds within the applicability domains of the models. […] The models developed in this study, along with aggregation models previously developed by our group (SCAM Detective) were implemented in "Liability Predictor," an online tool which may be used as part of chemical library design or for triaging HTS hits. Both the models and the curated datasets are publicly available at https://liability.mml.unc.edu/.
SEQUENCE No. (e.g., 1, 2, 3, etc.); […] (e.g., Cells, Incubation, Reagent, etc.); VALUE; DESCRIPTION.
1; Reagent; 3 uL; Luciferase substrate mixture.
2; Compounds and control; 16 nL; Kalypsis pin tool (Wako USA) equipped with a 1536-well pin head.
4; Reagent; 1 uL; Luciferase enzyme.
6; Detection; Luminescence, ViewLux microplate reader.
NOTES (numbers refer to Sequence numbers above)
1. 3 uL of luciferase substrate mixture containing D-luciferin and ATP (final concentrations of 10 uM and 10 uM, respectively) in assay buffer (10 mM Mg-acetate, 0.01% Tween-20, 0.05% bovine serum albumin, 50 mM Tris acetate, pH 7.6) was dispensed into all wells of a 1536-well assay plate (solid-bottom white plate; Greiner Bio One, Monroe, NC).
2. A Wako Pin-tool (Wako Automation, Richmond, VA) was used to transfer 16 nL of compounds (consisting of 7-plates in qHTS format, final concentration range 18.3 nM to 114 uM) or control PTC124 (final concentration range 1.22 nM to 40 uM).
3. 15 min. incubation at room temperature protected from light.
4. 1 uL of luciferase enzyme (final concentration 10 nM, Photinus pyralis luciferase) or buffer was dispensed for a final assay volume of 4 uL.
5. Plates were centrifuged (121xg, 15 seconds) and incubated for 5 minutes.
6. Samples were read for luminescence on a ViewLux CCD imager (PerkinElmer). Data were normalized to no-enzyme (0% activity) and no-inhibitor (DMSO; 100%) controls and the resulting percent inhibition data were fitted to a 4-parameter Hill equation using NCATS in-house software.
For `C#CCN(Cc1cc2c(=O)n(C)c(CN3CCN(C)CC3)nc2cc1Cl)c1ccc(C(=O)NCc2cccnc2)cc1`, the “outcome” value was “inactive”. In the case of `CC(C)C(N)C(=O)OCCOCn1cnc2c(=O)[nH]c(N)nc21` (stereo not given), the “activity change, negative = inhibition” value is reported as -5.6% (inactive). For `CC(C)c1cc(CNc2nc(Nc3cc(C4CC4)[nH]n3)cc(N3CCN(C)CC3)n2)on1`, the “activity change, negative = inhibition” value was 2.59% (inactive). In the case of `Cc1ccc(C(=O)N(CCCN)C(c2nc3cc(Cl)ccc3c(=O)n2Cc2ccccc2)C(C)C)cc1` (stereo not given), the “outcome” value is reported as “inactive”. With `CC(C)=CCC/C(C)=C/Cc1ccc(O)c(C2OC(=O)c3cc(C(=O)O)cc(O)c32)c1O` (stereo not given) the “activity change, negative = inhibition” value was -6.97% [at 25.7 µM] (inactive). `C=CC1C(OC2OC(CO)C(O)C(O)C2O)OC=C2C(=O)N3C(C(=O)O)Cc4c([nH]c5ccccc45)C3CC21` (stereo not given) was tested, and the “activity change, negative = inhibition” value was 2.92% [at 25.7 µM] (inactive). In the case of `CCCN1CCN(c2ccc(C(=O)NC3(C(=O)NCC#N)CCCCC3)cc2)CC1`, the “activity change, negative = inhibition” value is reported as -12.1% (inactive). For `O=C(OC[C@@]1(O)CO[C@@H](O[C@H]2[C@H](Oc3ccc(O)cc3)O[C@H](CO)[C@@H](O)[C@@H]2O)[C@@H]1O)c1ccc(O)cc1`, the “activity change, negative = inhibition” value was -2.81% [at 25.7 µM] (inactive). For `CN(c1ccccc1CNc1nc(Nc2ccc3c(c2)CC(=O)N3)ncc1C(F)(F)F)S(C)(=O)=O`, the “outcome” value was “inactive”. With `CC(C)C(CO)Nc1nc(Nc2cc(N)cc(Cl)c2)c2ncn(C(C)C)c2n1` (stereo not given) the “outcome” value was “inactive”. With `CN(C)c1nc(NC2CCC(NCCc3ccc(Br)cc3OC(F)(F)F)CC2)nc2ccccc12` (stereo not given) the “outcome” value was “inactive”. With `CC(=O)CCC1=C(C)C(O[C@@H]2O[C@H](CO)[C@@H](O)[C@H](O)[C@H]2O)C(O)CC1(C)C` (stereo not given in full) the “outcome” value was “inactive”. `CC1=C(C)C(=O)OC(C(C)C2CCC3C4C5OC5C5(O)CC(OC6OC(CO)C(OC7OC(C)C(O)C(O)C7O)C(O)C6O)CC(O)C5(C)C4CCC23C)C1` (stereo not given) was tested, and the “activity change, negative = inhibition” value was 3.16% [at 25.7 µM] (inactive). For `CC(C)CN(C[C@@H](O)[C@H](Cc1ccccc1)NC(=O)O[C@@H]1CO[C@H]2OCC[C@H]21)S(=O)(=O)c1ccc(N)cc1`, the “activity change, negative = inhibition” value was -9.63% (inactive). With `CC(C)N(CCCCOCC(=O)NS(C)(=O)=O)c1cnc(-c2ccccc2)c(-c2ccccc2)n1` the “activity change, negative = inhibition” value was -1.19% (inactive). With `COC(=O)C1=CO[C@@H](O[C@@H]2O[C@H](CO[C@@H]3O[C@H](COC(=O)/C=C/c4cc(OC)c(O)c(OC)c4)[C@@H](O)[C@H](O)[C@H]3O)[C@@H](O)[C@H](O)[C@H]2O)[C@@H]2C(CO)=CC[C@H]12` the “outcome” value was “inactive [at 25.7 µM]”. `CC1CCC2(CO)C(C(=O)O)=CCCC2C1(C)CCc1ccoc1` (stereo not given) was tested, and the “activity change, negative = inhibition” value was -7.99% (inactive). `CN(C)C1CCN(C(=O)c2ccc(NC(=O)Nc3ccc(-c4nc(N5CCOCC5)nc(N5CCOCC5)n4)cc3)cc2)CC1` was tested, and the “activity change, negative = inhibition” value was 0.491% (inactive). For `CC1(C)CC[C@]2(CO[C@@H]3O[C@H](CO)[C@@H](O)[C@H](O)[C@H]3O)[C@@H](O)C[C@]3(C)C(=CCC4[C@@]5(C)CC[C@H](O[C@@H]6O[C@H](CO[C@@H]7O[C@H](CO[C@@H]8OC[C@@H](O)[C@H](O)[C@H]8O)[C@@H](O)[C@H](O)[C@H]7O)[C@@H](O)[C@H](O)[C@H]6O)C(C)(C)C5CC[C@]43C)[C@@H]2C1` (stereo not given in full), the activity change, negative = inhibition was -4.11% [at 11.6 µM] (inactive). In the case of `O=C1N=C(N2CCOCC2)CN1c1ccc(Cl)cc1`, the “activity change, negative = inhibition” value is reported as -18.9% (inactive). With `CCn1cc(NC(=S)Nc2cc(Cl)ccc2OC)c(C(N)=O)n1` the “outcome” value was “inactive”. `C[S+](CC[C@H](N)C(=O)[O-])C[C@H]1O[C@@H](n2cnc3c(N)ncnc32)[C@H](O)[C@@H]1O` (stereo not given in full) was tested, and the “outcome” value was “inactive”. For `CCOCc1nc2c(N)nc3ccccc3c2n1CC(C)(C)O`, the “activity change, negative = inhibition” value was 0.787% (inactive). `O=C(O)CC1CCC(c2ccc(-c3ccc4nc(C(=O)NCc5ccc(OC(F)(F)F)cc5)cn4c3)cc2)CC1` (stereo not given) was tested, and the “activity change, negative = inhibition” value was -8.93% (inactive). `CS(=O)(=O)c1ccc(-c2nnc(/C=C/c3nnc(-c4ccc(C#N)cc4)o3)n2-c2ccccc2Cl)nc1` was tested, and the “outcome” value was “inactive”. `COc1ccc(CCO[C@@H]2O[C@H](CO[C@@H]3OC[C@H](O)[C@H](O)[C@H]3O)[C@@H](O)[C@H](O)[C@H]2O)cc1` was tested, and the “activity change, negative = inhibition” value was -2.9% [at 25.7 µM] (inactive). With `CC1=CC(=O)CC(C)(C)C1CCC(C)O[C@@H]1O[C@H](CO[C@@H]2OC[C@@H](O)[C@H](O)[C@H]2O)[C@@H](O)[C@H](O)[C@H]1O` (stereo not given in full) the “outcome” value was “inactive [at 25.7 µM]”. With `COc1ccc(C2(O)c3ccccc3NC(=O)C2O)cc1` (stereo not given) the “activity change, negative = inhibition” value was 0.396% (inactive). For `COc1cc2c(cc1OC)[C@@H]1[C@H](O)[C@@H](OC)C=C3CCN(C2)[C@H]31`, the “activity change, negative = inhibition” value was 3.28% (inactive). `COc1c2cc(c(O)c1OC)-c1cc(ccc1O)CCC(O)CCCC2` (stereo not given) was tested, and the “outcome” value was “inactive”. For `CCOC(=O)CCN(C(=O)c1ccc2c(c1)nc(CNc1ccc(C(=N)N)cc1)n2C)c1ccccn1`, the “activity change, negative = inhibition” value was -11.8% (inactive). For `COc1ccc([C@@]2(O)c3c(ccc(CC=C(C)C)c3O)NC(=O)[C@@H]2OC)cc1`, the “activity change, negative = inhibition” value was 3.27% (inactive). For `CC(C)C(CO)Nc1nc(Nc2ccc(C(=O)O)c(Cl)c2)c2ncn(C(C)C)c2n1` (stereo not given), the “activity change, negative = inhibition” value was -28.8% (inactive). With `CCc1cccc(CC)c1NC(=O)c1nn(C)c2c1CCc1cnc(Nc3ccc(C(=O)NC4CCN(C)CC4)cc3OC(F)(F)F)nc1-2` the “activity change, negative = inhibition” value was -1.4% [at 25.7 µM] (inactive). For `C=C(C(=O)O)[C@@H]1CC[C@@]2(C)CC[C@H](O)[C@@]2(C(C)=O)C1`, the “activity change, negative = inhibition” value was 0.318% (inactive). With `COc1cc(/C=C/CO)cc(OC)c1O[C@@H]1O[C@H](CO[C@@H]2O[C@H](CO)[C@@H](O)[C@H](O)[C@H]2O)[C@@H](O)[C@H](O)[C@H]1O` the “activity change, negative = inhibition” value was 2.47% [at 25.7 µM] (inactive). `CC(C)/C=C1\NC(=O)C(C(C)C)n2c1nc1c(c2=O)C=CC=CO1` (stereo not given) was tested, and the “activity change, negative = inhibition” value was -8.52% (inactive). `Cc1nc(NC(=O)N2CCCC2C(N)=O)sc1-c1csc(C(C)(C)C)n1` (stereo not given) was tested, and the “activity change, negative = inhibition” value was -17% (inactive). With `c1cc(Nc2cc(C3CC3)[nH]n2)nc(Nc2ccc3nc[nH]c3c2)n1` the “activity change, negative = inhibition” value was -1.57% (inactive). `CC(C)S(=O)(=O)NC[C@H](C)c1ccc(NC(=O)c2cc(F)cc(F)c2)cc1` was tested, and the “activity change, negative = inhibition” value was -6.9% (inactive).
